Assay results published in PubChem BioAssay AID1159580 (chemical genetic matrix, 2015).
Values joined by “and” are separate entries in the source; they are usually repeats but may differ in a detail not shown here. Equal values may be shown once. The campaign covered roughly 5,500 compounds. About 2,000 (36%) were called active. Another 18% or so got no clear call; they are omitted. Cut-off read from the data, not from the text of the source: active = normalized growth mostly below about 0.91 (no sharp cut-off); inconclusive = no clear call, values can overlap the other calls; inactive = mostly above about 0.92. The list shows a part of the results.

Experiment: chemical genetic growth profiling, strain panel (AID 1159580);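 note: tested at 20 µM; growth read once vehicle control cultures reached saturation at 30 °C; 1 = growth at the plate median or of vehicle wells; lower values mean less growth of the strain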
Settings: S. cerevisiae deletion strains, growth OD
[1] = locus YDR150W, strain NUM1, active compounds read low
[2] = locus YMR307W, strain GAS1, active compounds read low
[3] = locus YNL128W, strain TEP1, active compounds read low

Measured: normalized growth

CC(=O)O[C@H]1C[C@@H](OC(C)=O)C(C)(C)C2C[C@@H](OC(C)=O)[C@]3(C)C(CC[C@@]4(C)[C@H](c5ccoc5)C(=O)[C@H]5O[C@]543)[C@]21C (stereo partly specified)
inactive: locus YAL021C, strain ccr4, active compounds read low 0.992 | locus YAL026C, strain drs2, active compounds read low 0.991 | locus YAL030W, strain snc1, active compounds read low 0.99 | locus YBL061C, strain skt5, active compounds read low 1 | locus YBR009C, strain hhf1, active compounds read low 1 | locus YBR021W, strain FUR4, active compounds read low 0.966 | locus YBR023C, strain chs3, active compounds read low 1.01 | locus YBR171W, strain sec66, active compounds read low 1 | locus YBR229C, strain ROT2, active compounds read low 1.01 | locus YBR231C, strain swc5, active compounds read low 1 | locus YBR279W, strain paf1, active compounds read low 1 | locus YCL011C, strain gbp2, active compounds read low 1.01 | locus YCL016C, strain dcc1, active compounds read low 0.998 | locus YCL029C, strain bik1, active compounds read low 1.01 | locus YCL061C, strain MRC1, active compounds read low 0.997 | locus YCL069W, strain vba3, active compounds read low 1 | locus YCR088W, strain abp1, active compounds read low 0.995 | locus YDL005C, strain med2, active compounds read low 0.986 | locus YDL035C, strain GPR1, active compounds read low 0.969 | locus YDL040C, strain nat1, active compounds read low 0.995 | locus YDL074C, strain BRE1, active compounds read low 0.975 | locus YDL101C, strain DUN1, active compounds read low 1.02 | locus YDL134C, strain PPH21, active compounds read low 1.02 | locus YDL185W, strain tfp1, active compounds read low 1.02 | locus YDL192W, strain arf1, active compounds read low 1.01 | locus YDR001C, strain nth1, active compounds read low 0.981 | locus YDR069C, strain doa4, active compounds read low 0.993 | locus YDR101C, strain arx1, active compounds read low 0.994 | locus YDR137W, strain rgp1, active compounds read low 0.935 | [1] 1.02 | locus YDR159W, strain sac3, active compounds read low 1.02 | locus YDR162C, strain NBP2, active compounds read low 0.987 | locus YDR195W, strain ref2 0.985 | locus YDR297W, strain sur2, active compounds read low 0.996 | locus YDR318W, strain mcm21, active compounds read low 1.01 | locus YDR334W, strain swr1, active compounds read low 0.991 | locus YDR335W, strain msn5, active compounds read low 0.994 | locus YDR388W, active compounds read low 1.04 | locus YDR392W, strain spt3, active compounds read low 1.02 | locus YDR502C, strain sam2, active compounds read low 1.02 | locus YEL003W, strain gim4, active compounds read low 1 | locus YEL037C, strain rad23, active compounds read low 1 | locus YEL061C, strain CIN8 (second series), active compounds read low 0.995 | locus YEL061C, strain CIN8, active compounds read low 1.01 | locus YER015W, strain faa2, active compounds read low 1.01 | locus YER016W, strain bim1, active compounds read low 0.997 | locus YER110C, active compounds read low 1.03 | locus YER111C, strain swi4, active compounds read low 1 | locus YER155C, strain BEM2 (second series), active compounds read low 0.998 | locus YER155C, strain BEM2, active compounds read low 1.02 | locus YER167W, strain BCK2, active compounds read low 1.01 | locus YFR010W, strain ubp6, active compounds read low 0.989 | locus YGL078C, strain dbp3, active compounds read low 1 | locus YGL086W, strain mad1, active compounds read low 1.01 | locus YGL167C, strain pmr1, active compounds read low 1 | locus YGL173C, strain kem1, active compounds read low 1.01 | locus YGL227W, strain vid30, active compounds read low 0.996 | locus YGL240W, strain doc1, active compounds read low 1.01 | locus YGL248W, strain PDE1, active compounds read low 1.02 | locus YGL253W, strain hxk2, active compounds read low 1 | locus YGR135W, strain pre9, active compounds read low 1.05 | locus YGR252W, strain gcn5, active compounds read low 0.996 | locus YHR013C, strain ard1, active compounds read low 1.01 | locus YHR027C, strain rpn1, active compounds read low 0.99 | locus YHR030C, strain SLT2, active compounds read low 1.01 and 0.945 | locus YHR079C, strain IRE1 (second series), active compounds read low 1.03 | locus YHR079C, strain IRE1, active compounds read low 0.925 | locus YHR094C, strain hxt1, active compounds read low 1.03 | locus YHR129C, strain ARP1, active compounds read low 1.02 | locus YHR142W, strain chs7, active compounds read low 1 | locus YHR200W, strain rpn10, active compounds read low 1.02 | locus YIL066C, strain RNR3, active compounds read low 0.98 | locus YIL073C, strain SPO22, active compounds read low 1.01 | locus YIL125W, strain kgd1, active compounds read low 1.01 | locus YIR030C, strain dcg1, active compounds read low 1.02 | locus YJL092W, strain hpr5, active compounds read low 1.01 | locus YJL095W, strain BCK1 (second series), active compounds read low 1 | locus YJL095W, strain BCK1, active compounds read low 1.03 and 0.969 | locus YJL115W, strain asf1, active compounds read low 0.987 | locus YJL129C, strain trk1, active compounds read low 0.973 | locus YJL134W, strain LCB3, active compounds read low 1.02 | locus YJL154C, strain vps35, active compounds read low 0.991 | locus YJL164C, strain tpk1, active compounds read low 1 | locus YJL166W, strain qcr8, active compounds read low 1.01 | locus YJL168C, strain set2, active compounds read low 1.04 | locus YJL187C, strain SWE1 (second series), active compounds read low 1.02 | locus YJL187C, strain SWE1, active compounds read low 1 | locus YJR066W, strain TOR1, active compounds read low 0.888 | locus YJR075W, strain HOC1, active compounds read low 1.04 | locus YKL009W, strain mrt4, active compounds read low 0.898 | locus YKL068W, active compounds read low 1.02 | locus YKL085W, strain MDH1 (second series), active compounds read low 1.01 | locus YKL085W, strain MDH1, active compounds read low 1.01 | locus YKL160W, strain elf1, active compounds read low 0.996 | locus YKL190W, strain CNB1, active compounds read low 1.01 | locus YKR001C, strain vps1, active compounds read low 0.993 | locus YKR026C, strain gcn3, active compounds read low 0.997 | locus YKR091W, strain srl3, active compounds read low 0.995 | locus YLL001W, strain dnm1, active compounds read low 1 | locus YLL026W, active compounds read low 1 | locus YLL041C, strain sdh2, active compounds read low 0.994 | locus YLR027C, strain aat2, active compounds read low 1.02 | locus YLR039C, strain RIC1, active compounds read low 1.02 | locus YLR058C, strain SHM2, active compounds read low 1.01 | locus YLR102C, strain apc9, active compounds read low 1.02 | locus YLR113W, strain HOG1, active compounds read low 1.03 | locus YLR221C, strain rsa3, active compounds read low 1 | locus YLR258W, strain gsy2, active compounds read low 0.995 | locus YLR262C, strain YPT6 (second series), active compounds read low 0.95 | locus YLR268W, strain sec22, active compounds read low 0.982 | locus YLR320W, strain mms22, active compounds read low 1 | locus YLR330W, strain CHS5, active compounds read low 1.02 | locus YLR342W, strain FKS1, active compounds read low 1.01 | locus YLR357W, strain rsc2, active compounds read low 1.01 | locus YLR370C, strain arc18, active compounds read low 1 | locus YLR371W, strain rom2, active compounds read low 1.03 | locus YLR384C, strain iki3, active compounds read low 0.995 | locus YLR418C, strain cdc73, active compounds read low 1.05 | locus YML016C, strain PPZ1, active compounds read low 1.01 | locus YML032C, strain rad52, active compounds read low 0.995 | locus YML120C, strain ndi1, active compounds read low 1 | locus YML124C, strain tub3, active compounds read low 1.02 | locus YMR058W, strain fet3, active compounds read low 0.99 | locus YMR078C, strain ctf18, active compounds read low 1.01 | locus YMR125W, strain sto1, active compounds read low 0.978 | locus YMR129W, active compounds read low 1 | locus YMR205C, strain PFK2, active compounds read low 1.01 | locus YMR223W, strain ubp8, active compounds read low 1.01 | locus YMR231W, strain pep5, active compounds read low 0.978 | [2] 0.931 | locus YNL067W, strain RPL9B, active compounds read low 1.04 | locus YNL071W, strain lat1, active compounds read low 0.996 | [3] 0.991 | locus YNL153C, strain GIM3, active compounds read low 1.02 | locus YNL183C, strain NPR1, active compounds read low 0.904 | locus YNL209W, strain ssb2, active compounds read low 1 | locus YNL233W, strain BNI4, active compounds read low 0.973 | locus YNL248C, strain rpa49, active compounds read low 0.969 | locus YNL250W, strain rad50, active compounds read low 1.06 | locus YNL271C, strain bni1, active compounds read low 1.01 | locus YNL298W, strain CLA4, active compounds read low 1.01 | locus YNL307C, strain MCK1, active compounds read low 1.02 | locus YNL322C, strain KRE1 (second series), active compounds read low 1.01 | locus YNR049C, strain mso1, active compounds read low 1.01 | locus YNR052C, strain pop2, active compounds read low 1.02 | locus YOL006C, strain TOP1, active compounds read low 0.962 | locus YOL012C, strain htz1 1.21 | locus YOL147C, strain pex11, active compounds read low 1.03 | locus YOR001W, strain rrp6, active compounds read low 0.985 | locus YOR061W, strain CKA2, active compounds read low 0.998 | locus YOR069W, strain VPS5, active compounds read low 1.02 | locus YOR070C, strain gyp1, active compounds read low 1 | locus YOR080W, strain dia2, active compounds read low 1.01 | locus YOR083W, strain WHI5, active compounds read low 0.991 | locus YOR106W, strain vam3, active compounds read low 0.985 | locus YOR136W, strain idh2, active compounds read low 1.01 | locus YOR144C, strain elg1, active compounds read low 1.02 | locus YOR184W, strain ser1, active compounds read low 0.965 | locus YOR231W, strain MKK1, active compounds read low 0.919 | locus YOR265W, strain rbl2, active compounds read low 0.997 | locus YOR270C, strain vph1, active compounds read low 0.875 | locus YOR290C, strain snf2, active compounds read low 1 | locus YOR316C, strain cot1, active compounds read low 1.02 | locus YPL051W, strain arl3, active compounds read low 1.01 | locus YPL078C, strain atp4, active compounds read low 0.991 | locus YPL106C, strain sse1, active compounds read low 1.05 | locus YPL240C, strain hsp82, active compounds read low 0.998 | locus YPL256C, strain CLN2, active compounds read low 0.994 | locus YPR119W, strain clb2, active compounds read low 1.02 | locus YPR141C, strain kar3, active compounds read low 1.03 | locus YPR163C, strain tif3, active compounds read low 1.02 | locus YPR167C, strain met16, active compounds read low 1.01 | strain wtn01, active compounds read low 0.987

COC(=O)c1c(-c2cc(OC)c(OC)c(OC)c2)c2ccc(OCc3ccccn3)cc2c(=O)n1-c1ccc(N)cc1
inactive: locus YAL013W, strain DEP1, active compounds read low 1.02 | locus YAL040C, strain CLN3, active compounds read low 1.01 | locus YCL061C, strain MRC1 (second series), active compounds read low 0.999 | [1] 1.01 | locus YDR363W, strain ESC2, active compounds read low 1.01 | locus YER002W, strain NOP16, active compounds read low 1.03 | [2] 1.01 | [3] 1.02 | locus YNL175C, strain NOP13, active compounds read low 1.03 | locus YNL197C, strain WHI3, active compounds read low 1.04 | locus YNL224C, strain SQS1, active compounds read low 1.04 | locus YOR083W, strain WHI5 (second series), active compounds read low 1.01 | locus YPL055C, strain LGE1, active compounds read low 1.02
